High-throughput results (PubChem)
NOD2-RIPK2 inh – inhibitors of human NOD2-RIPK2 interaction. O43353. CHO BLA complementation NOD2-RIPK2, CCF4 ratio. inhibition, % at 4.98 µM. 360,000 tested, 0.38% active; in the data active means inhibition above about 21%;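 further: 0% = vehicle only and 100% = reference blocker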
TLR4-MyD88 BLA – TLR4-MyD88 interaction inhibition in cells; O00206+Q99836; HeLa CL3-4 TLR4/MyD88 BLA complementation, FRET ratio; inhibition, % at 8.4 µM; 200,000 tested, 0.18% active; in the data active means inhibition above about 25%;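 further: 0% = vehicle and 100% = reference inhibitor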
TLR9-MyD88 inh – TLR9-MyD88 interaction inhibition; 340,000 tested, 0.21% active; CHO BLA complementation TLR9-MyD88, CCF4 FRET ratio; inhibition, % at 4.98 µM;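 active means inhibition above the mean over all tested compounds plus 3 SD, cut at about 21% in these data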;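 further: 0% = DMSO only wells and 100% = clavulanate BLA inhibitor control wells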
ABHD5-PLIN5 inh – inhibitors of human ABHD5-perilipin-5 interaction. Q00G26+Q8WTS1. Split G. princeps luciferase complementation, luminescence, 4 h. inhibition, % at 4 µM. 360,000 tested, 0.78% active;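 active means inhibition above the mean inhibition across every tested compound plus 3 SD, cut at about 22% in these data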;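 further: 0% = DMSO only wells and the 100% control is not disclosed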
Beta2AR agonist – activates human beta-2 adrenergic receptor causing internalization; P07550; Am2.2-beta2AR cells, FAP receptor internalization, flow cytometry; response, % (concentration not given with the values); 340,000 tested, 0.43% active;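 active means response above a set limit, near 3 SD of response in nonfluorescent compounds, cut at about 42% in these data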
Granule exo inh – lytic granule exocytosis inhibition. TALL-104 LAMP-1 surface exposure, flow cytometry; cells stimulated with thapsigargin and PMA. inhibition, % at 10 µM. 360,000 tested, 0.66% active. AID 651702;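 active means inhibition above about 55%, limit read from the data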
TLR9-MyD88 conf – confirmation of human TLR9-MyD88 binding inhibitors | shares compounds with TLR9-MyD88 inh | CHO TLR9/MyD88 BLA complementation, CCF4 FRET ratio | inhibition, % at 4.98 µM | 680 tested, 51% active | AID 540250;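 active means mean inhibition across three repeats above about 21% taken from the earlier screen, limit read from the data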;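 further: blue over green emission ratio reports constitutive TLR9 MyD88 association via BLA complementation; 0% = DMSO vehicle wells and 100% = clavulanate BLA inhibitor wells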
Target sequence (Q9NR96 whole entry, looked up): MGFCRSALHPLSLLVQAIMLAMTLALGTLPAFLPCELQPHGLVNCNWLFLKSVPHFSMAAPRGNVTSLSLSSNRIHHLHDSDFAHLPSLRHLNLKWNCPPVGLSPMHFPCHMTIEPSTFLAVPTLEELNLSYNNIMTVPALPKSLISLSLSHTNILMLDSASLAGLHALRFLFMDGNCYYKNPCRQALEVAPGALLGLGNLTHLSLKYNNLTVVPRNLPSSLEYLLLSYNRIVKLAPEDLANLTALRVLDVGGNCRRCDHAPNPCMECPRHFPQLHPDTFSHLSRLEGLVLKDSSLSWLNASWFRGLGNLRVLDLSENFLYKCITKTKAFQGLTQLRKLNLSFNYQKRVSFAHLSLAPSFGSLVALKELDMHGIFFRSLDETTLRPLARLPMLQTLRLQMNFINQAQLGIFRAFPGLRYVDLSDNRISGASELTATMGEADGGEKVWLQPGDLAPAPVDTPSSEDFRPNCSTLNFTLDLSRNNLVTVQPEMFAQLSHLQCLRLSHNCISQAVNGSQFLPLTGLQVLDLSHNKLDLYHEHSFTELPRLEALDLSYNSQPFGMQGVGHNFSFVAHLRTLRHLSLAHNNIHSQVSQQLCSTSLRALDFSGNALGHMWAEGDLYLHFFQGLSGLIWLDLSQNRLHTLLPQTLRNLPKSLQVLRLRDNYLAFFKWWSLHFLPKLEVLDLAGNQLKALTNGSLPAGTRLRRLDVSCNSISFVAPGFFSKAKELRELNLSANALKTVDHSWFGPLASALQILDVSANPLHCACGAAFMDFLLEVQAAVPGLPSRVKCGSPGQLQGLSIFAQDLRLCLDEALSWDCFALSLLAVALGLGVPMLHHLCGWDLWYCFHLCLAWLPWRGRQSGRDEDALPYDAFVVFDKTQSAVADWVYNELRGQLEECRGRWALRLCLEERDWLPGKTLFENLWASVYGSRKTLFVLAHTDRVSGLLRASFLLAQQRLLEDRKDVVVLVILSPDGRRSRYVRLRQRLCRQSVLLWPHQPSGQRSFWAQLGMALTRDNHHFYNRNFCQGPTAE
BLA counter-1 – beta-lactamase reporter inhibition, counter-screen artifact; shares compounds with TLR9-MyD88 inh; CHO-BLA cells, CCF4 FRET ratio, BLA reporter; inhibition, % at 4.98 µM; 680 tested, 7% active; AID 540251;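 active means mean inhibition above a 50% cutoff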;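 further: counterscreen of TLR9-MyD88 hits on CMV-driven BLA in CHO-K1 cells; 0% = DMSO alone and 100% = clavulanate blocking BLA; higher means less blue over green ratio so more BLA blockade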
TLR9 CHO cytotox – CHO cell toxicity counter-screen for TLR9-MyD88 inhibitors | shares compounds with TLR9-MyD88 inh | TLR9-MyD88 CHO cells cytotoxicity, luminescence | inhibition, % at 4.98 µM | 680 tested, 39% active | AID 588336; in the data active means inhibition above about 11%
ABHD5-PLIN5 conf – ABHD5-PLIN5 interaction inhibition, confirmed. biochemical ABHD5-PLIN5 interaction, luminescence. 2,200 tested, 67% active. shares compounds with ABHD5-PLIN5 inh. AID 651612. inhibition, % at 4 µM; in the data active means inhibition above about 23%;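 further: 0% = DMSO vehicle wells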
HNF4 split-luc – counter-screen for ABHD5-PLIN5 inhibitors: HNF4 split-luciferase; inhibition, % at 4 µM; shares compounds with ABHD5-PLIN5 inh; 2,200 tested, 77% active; HNF4 dimerization, luminescence, biochemical;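 active means mean inhibition across replicate wells exceeding the computed hit threshold, cut at about 13% in these data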;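 further: light from luciferase halves that rejoin when HNF4 fusion proteins dimerize; 0% = DMSO only wells and the 100% control is not given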
NOD2 RIPK2 conf – confirmation of human NOD2-RIPK2 interaction inhibitors | shares compounds with NOD2-RIPK2 inh | CHO cells, NOD2-RIPK2 BLA complementation, CCF4 FRET | inhibition, % at 4.98 µM | 1,200 tested, 70% active | AID 624370;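 active means mean inhibition across replicates above a set limit taken from the earlier primary screen, cut at about 21% in these data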;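 further: 0% = DMSO-only wells and the high end = clavulanate BLA-blocked wells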
BLA counter-2 – NOD2-RIPK2 counterscreen BLA reporter activity; shares compounds with NOD2-RIPK2 inh; CHO BLA reporter, CCF4 FRET ratio; inhibition, % at 4.98 µM; 1,200 tested, 57% active;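 active means mean inhibition above the low-control mean inhibition plus three low-control SD, cut at about 11% in these data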;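 further: 0% = DMSO only wells and 100% = clavulanate high control wells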
Numbers without * were called inactive; . = not tested or not shown; ! = repeats disagree. Most compounds without a hit are left out; they make up all but 2% or so of the library.

SMILES | NOD2-RIPK2 inh | TLR4-MyD88 BLA | TLR9-MyD88 inh | ABHD5-PLIN5 inh | Beta2AR agonist | Granule exo inh | TLR9-MyD88 conf | BLA counter-1 | TLR9 CHO cytotox | NOD2 RIPK2 conf | BLA counter-2 | others
Cc1ccc(NC(=O)CN2CCN(C(=O)c3ccco3)CC2)cc1 | 5.4 | . | 6.2 | -4.2 | 1.0 | -0.8 | . | . | . | . | .
Cc1noc(C)c1S(=O)(=O)N(C)C[C@@H]1OCc2cnnn2CCCC(=O)N([C@@H](C)CO)C[C@H]1C | 8.0 | . | -8.5 | -8.6 | . | -3.5 | . | . | . | . | .
CCN1C(=O)c2cccc3c(N)ccc(c23)C1=O | 27.1* | . | 24.8* | 3.4 | -6.0 | -6.4 | 13.1 | 13.3 | 1.9 | 34.6* | 35.4*
COc1ccc(C(=O)/C=C/C(=O)N(CC(=O)NC2CCCCC2)CC2CCCO2)c(O)c1 (configuration not stated) | 86.8* | 22.5 | 25.7* | 65.8* | 112.2* | 34.3 | 33.8* | 20.2 | 97.2* | 92.7* | 22.4*
COc1cc2ccc(=O)oc2c(O[C@@H]2O[C@H](CO)[C@@H](O)[C@H](O)[C@H]2O)c1O | 45.3* | . | 39.6* | 3.9 | -16.9 | 5.6 | 24.3*! | 31.9 | -1.5 | 48.7* | 59.2*
COc1cc(CNCCN2CCOCC2)ccc1OCc1ccc(Cl)cc1 | -1.1 | 1.3 | 0.6 | 9.7 | 7.2 | 16.4 | . | . | . | . | .
Cc1cccc(CN2CCN([C@H]3CS(=O)(=O)N[C@@H]3COCc3ccccc3)CC2)c1 | 12.0 | . | . | 0.6 | . | -0.8 | . | . | . | . | .
CC(C)[C@@H]1Cc2[nH][nH]c(=O)c2[C@H](c2ccc(F)cc2)O1 | -6.5 | . | . | 12.5 | . | 1.0 | . | . | . | . | .
CCCn1nnc(NC(=O)/C=C/c2ccccc2)n1 | -3.7 | -0.9 | 5.5 | -0.9 | 5.1 | -0.3 | . | . | . | . | .
CCn1c(=O)c([N+](=O)[O-])c(Cl)c2ccccc21 | 88.2* | 9.5 | 44.2* | 41.0* | 77.0* | 24.5 | 61.8* | 9.0 | 96.5* | 96.0* | 22.4* | ABHD5-PLIN5 conf=71.0*;HNF4 split-luc=94.6*
O=[N+]([O-])c1ccc(N/N=C/C=C/c2ccco2)cc1 | 55.3* | . | 40.0* | 3.7 | -52.1 | 19.5 | 37.1* | 38.6 | -3.0 | 62.9* | 67.6*
O=Nc1c(O)n(Cc2ccc(Cl)c(Cl)c2)c2ccccc12 | 34.0* | 7.2 | 28.0* | -14.6 | 5.2 | 4.3 | 11.2 | 11.4 | 16.6* | 56.0* | 42.0*
CCC/C(C#Cc1ccc(N(C)C)cc1)=C1/c2ccccc2C(=O)N1c1ccccc1 | 40.3* | . | 28.7* | -3.5 | -183.1 | 3.9 | 55.9* | 56.5* | 2.8 | 49.2* | 60.3*
CCCCNc1ccc2c3c(cccc13)C(=O)N(CCCC)C2=O | 63.3* | . | 67.1* | 15.9 | . | 44.5 | 50.0* | 49.2 | 11.3* | 77.0* | 78.7*
Cc1ccc(C2=CC(c3ccc(C)cc3)n3ncnc3N2)cc1 (configuration not stated) | 45.9* | . | 25.6* | 4.8 | -10.2 | -2.3 | 14.7 | 17.5 | -4.6 | 33.1* | 34.7*
O=C(NCc1cc(C(F)(F)F)ccc1Cl)c1cccc2c1C(=O)c1ccc(N3CCC(N4CCCCC4)CC3)cc1S2(=O)=O | 61.0* | . | 46.9* | 13.2 | . | 30.0 | 43.0* | 52.1* | 24.1* | 68.7* | 67.8*
COc1cccc(C#CC2=CC(=O)CC(C)(C)C2)c1 | 2.9 | . | 3.5 | 1.0 | . | -8.5 | . | . | . | . | .
O=c1c2ccccc2c(-c2cccc(C(F)(F)F)c2)nn1-c1ccccc1 | -8.7 | . | -1.0 | -7.9 | 4.4 | -4.6 | . | . | . | . | .
COc1cc(/C=C/C(O)=C/C(=O)/C=C/c2ccc(O)cc2)ccc1O | 49.2* | . | 34.2* | 9.2 | -112.0 | -2.7 | 25.4* | 22.0 | -1.2 | 57.2* | 56.5*
CCOc1ccc(C2C=C(c3ccc(C)cc3)Nc3nnnn32)cc1 (configuration not stated) | 45.0* | 3.2 | 61.7* | -1.7 | -2.2 | -3.2 | -1.1 | -3.4 | 1.6 | -4.3 | -0.3
COc1ccc(/C=C/c2cc(C(=O)O)c3ccccc3n2)cc1 | 48.0* | . | 23.6* | 0.6 | 3.1 | 0.0 | 0.4 | 0.9 | 13.8* | 13.6 | 13.3*
CCCCNC(=O)COC(=O)c1c2c(nc3ccccc13)CCC2 | 2.0 | . | 3.1 | -4.0 | -0.2 | 14.6 | . | . | . | . | .
COc1ccc(C2CC(=O)Oc3c(C(CCN4CCCCC4)c4ccc(N(C)C)cc4)c(OC)cc(OC)c32)cc1 (configuration not stated) | 1.9 | . | 5.5 | 2.3 | 14.9 | -1.4 | . | . | . | . | .
Cc1c(NC(=O)c2ccc(NS(=O)(=O)c3ccc(F)c(F)c3)cc2)c(=O)n(-c2ccccc2)n1C | -9.9 | . | -0.6 | 6.0 | -4.9 | 1.5 | . | . | . | . | .
COc1ccc(C2C=C(c3ccccc3)Nc3ncnn32)cc1 (configuration not stated) | 46.0* | 14.0 | 38.7* | -1.8 | -3.6 | -2.0 | 4.2 | 7.9 | -0.9 | -2.8 | -4.3
Nc1cccc2c1C(=O)N(c1ccccc1)C2=O | 45.4* | . | 27.7* | -6.6 | -1.4 | -5.5 | 19.8 | 22.7 | -5.3 | 42.9* | 46.4*
COC(=O)C1CC2=C(CCC2=O)N(c2ccccc2)C1=O (configuration not stated) | -6.0 | . | -13.7 | 1.6 | 2.6 | 8.8 | . | . | . | . | .
O=C(O)C1CCCN(S(=O)(=O)c2ccccc2)C1 (configuration not stated) | -5.1 | -13.5 | -19.2 | -1.4 | 6.1 | 0.9 | . | . | . | . | .
Cn1c(=O)[nH]c(=O)c2c1nc([N+](=O)[O-])n2Cc1ccccc1 | 59.2* | . | 21.8* | 24.3* | 66.8* | 12.2 | 25.7* | 10.2 | 99.4* | 31.0* | 7.2 | ABHD5-PLIN5 conf=61.8*;HNF4 split-luc=59.0*
CC(=O)N(C1=C(Cl)C(=O)c2ccccc2C1=O)C1CCCCC1 | 53.6* | . | 48.5* | 32.6* | 63.8* | 89.9* | 78.3* | 22.3 | 100.4* | 92.3* | 34.1* | ABHD5-PLIN5 conf=84.3*;HNF4 split-luc=109.8*
